Source: PubChem (several laboratories)
Rpn11 inh: blocks the human proteasome subunit Rpn11 | human 26S proteasome, Ub4-pepOG fluorescence polarization; 20S core pre-blocked with epoxomicin | inhibition, % at 20 µM | 360,000 tested, 0.59% active;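 active = inhibition at 20 µM, scaled to each plate's controls, above about 33%, limit read from the data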
Target sequence (O00487 whole entry, looked up): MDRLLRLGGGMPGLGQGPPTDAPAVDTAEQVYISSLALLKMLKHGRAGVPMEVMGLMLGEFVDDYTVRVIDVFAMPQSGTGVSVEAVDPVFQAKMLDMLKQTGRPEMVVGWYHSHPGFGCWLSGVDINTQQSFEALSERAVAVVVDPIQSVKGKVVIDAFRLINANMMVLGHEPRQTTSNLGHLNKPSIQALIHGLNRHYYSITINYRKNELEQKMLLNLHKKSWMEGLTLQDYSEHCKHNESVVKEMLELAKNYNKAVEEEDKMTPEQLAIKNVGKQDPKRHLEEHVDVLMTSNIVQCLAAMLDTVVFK
TPT1 inhibitor: C. albicans TPT1 enzyme inhibition. 300,000 tested, 0.81% active. recombinant caTPT1, FP RNA substrate dephosphorylation. inhibition, % at 5 µM;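 active = inhibition above the mean of all tested compounds plus 3 SD, set per screening campaign, cut at about 24% in these data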;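 note: plate controls were DMSO alone for no effect and ferristatin control at 100 nM for full effect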
IDE cell inh: inhibitors of human insulin-degrading enzyme in cells | P14735 | HEK cells, FAbetaB cleavage, fluorescence polarization | inhibition, % at 5.59 µM | 320,000 tested, 0.41% active | AID 434962;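 active = percent inhibition above the average of all tested compounds plus 3 SD, set per screening campaign, cut at about 16% in these data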;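 note: IDE supplied by intact live HEK cells; FP after avidin binding of uncleaved biotin substrate so inhibition keeps polarization high; 0% = DMSO wells and 100% = 60 µM reference IDE inhibitor Ii1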
Rin1 Abl inh: blocks binding of human Rin1 to Abl. TR-FRET Rin1/Abl binding, biochemical. inhibition, % at 7.35 µM. 360,000 tested, 0.4% active. AID 588664; in the data active = inhibition above about 5%, passing the limit was not always enough
IDE cell activ: activators of human insulin-degrading enzyme in cells | P14735 | HEK cells, FAbeta-B cleavage, fluorescence polarization; 0% vehicle, 100% cell-free pure enzyme wells | activation, % at 5.96 µM | 340,000 tested, 0.073% active;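 active = activation above the mean of all tested compounds plus 3 SD, set per screening campaign, cut at about 17% in these data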
Calb FLC: C. albicans growth modulation with fluconazole; growth inhibition, % (test concentration not listed); 300,000 tested, 0.57% active; C. albicans CaCi-2 (fluconazole-resistant clinical isolate) + fluconazole, Alamar Blue growth, 48 h; AID 1979;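 active = growth inhibition above about 58% in most replicates, limit read from the data, passing the limit was not always enough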;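 note: all wells also contain fluconazole at 8 µg/ml as a sub-toxic cotreatment; 0% = median of DMSO wells and 100% = median of geldanamycin control wells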
Starred values were filed as active, the others as inactive; x = not tested or not shown. Sampled rows, rich in hits. Any-hit rate of the full collection: about 2.3%.

SMILES | Rpn11 inh | TPT1 inhibitor | IDE cell inh | Rin1 Abl inh | IDE cell activ | Calb FLC
CCn1c(SCC(=O)NC2CCCC2)nnc1-c1ccccn1 | 0 | 3 | 0 | 2 | 5 | x
CC(C)CCN1C(=O)c2cccc3c(N)ccc(c23)C1=O | -181 | -42 | -22 | -18 | 54* | 1
Cc1cccc(NC(c2ccc(C)s2)c2ccc3ccc(C)nc3c2O)n1 (configuration not stated) | -1 | -2 | 22* | 2 | -13 | 11
CCCC(=O)Nc1sc2c(c1C#N)CCCC2 | -6 | -7 | 1 | 0 | 4 | 36
CCOC(=O)c1cc2sccc2n1CC(=O)N1CCCC1 | -3 | -5 | 1 | 4 | -1 | 106*
CCc1ccc(OCC(=O)NNC(=S)NC(=O)C2CCCCC2)c(Br)c1 | 13 | -1 | -2 | 1 | -12 | 84*
Cc1cccc(C)c1NC(=S)N(Cc1ccccc1)Cc1cccs1 | -5 | 2 | 3 | -1 | -2 | -2
O=c1[nH]c(=S)[nH]nc1Cc1ccc(Cl)c(Cl)c1 | -14 | 0 | 2 | 3 | 3 | 91*
CCN(CC)C(=O)Cn1c(=O)n(-c2ccccc2)c(=O)c2c3c(sc21)CCC3 | 4 | -4 | 2 | 2 | 0 | 113*
C[C@@H]1CN([C@@H](C)CO)C(=O)c2cccc(NC(=O)C3CCOCC3)c2O[C@H]1CN(C)S(=O)(=O)c1ccc(Cl)cc1 | -3 | x | 8 | 2 | -9 | x
O=C1OCC2=C1C(c1ccc(F)cc1)c1cc3c(cc1N2)OCO3 (configuration not stated) | -2 | x | x | -3 | -6 | x
COC1=C/C(=C/c2c(N)n3nc(-c4ccc(C)cc4)sc3nc2=O)C=CC1=O | x | x | x | -4 | -73 | x
COc1ccc(NC(=O)CSc2nc3ccccc3c(=O)n2CCCN2CCC(C)CC2)c(OC)c1 | -3 | 2 | -3 | -3 | 5 | -2
O=Nc1c(O)n(Cc2cccc(Cl)c2)c2ccccc12 | -18 | 1 | -3 | 2 | 3 | 84*
Cc1ccc(NC(=O)C2COc3ccccc3O2)cc1C (configuration not stated) | 0 | 5 | 1 | -3 | 4 | 2
CCN1C(=O)CC(c2ccccc2)N(C2CCCC2)c2nc(Nc3ccc(C(=O)NC4CCN(C)CC4)cc3OC)ncc21 (configuration not stated) | -8 | x | -1 | 10* | -23 | x
O=Cc1c(NCc2cccc(F)c2)c2ccccc2[nH]c1=O | -2 | 0 | 0 | -1 | -5 | 1
COC(=O)/C=c1/sc2nc3ccccc3n2c1=O | 4 | 0 | 3 | 1 | 0 | -7
COc1ccc(NS(=O)(=O)c2ccc(N3CCCCC3)c(N)c2)cc1 | 6 | x | -2 | -1 | -1 | x
S=C(Nc1ccc(Cl)cc1)c1nc2ccccc2[nH]1 | 18 | -3 | 3 | 2 | -7 | 96*
COC(=O)c1c(NC(=O)CC2Nc3cc(C)c(C)cc3NC2=O)sc(C)c1C (configuration not stated) | 50* | 12 | -1 | 2 | 4 | 2
CCCCOCCCNCC(=O)Nc1ccc(S(N)(=O)=O)cc1 | -6 | 0 | 3 | 2 | 4 | -14
CCCN(C(=O)C1CSC2(C)CCC(=O)N12)c1c(N)n(Cc2ccccc2)c(=O)[nH]c1=O (configuration not stated) | -4 | 0 | 7 | 0 | 3 | 3
O=C(COC(=O)c1cccc([N+](=O)[O-])c1)Nc1ccc(Cl)cn1 | 1 | 0 | 0 | 1 | 3 | 0
CC(C)CCN1C(=O)c2ccc(C(=O)Nc3ccc(Br)cc3C(=O)O)cc2C1=O | 13 | -2 | 3 | -1 | 5 | 82*
SMILES | Rpn11 inh | TPT1 inhibitor | IDE cell inh | Rin1 Abl inh | IDE cell activ | Calb FLC
COc1ccc(-c2nnc(NC(=O)c3ccc(S(=O)(=O)N4CCc5ccccc5C4)cc3)o2)cc1 | 19 | 4 | -5 | -1 | 3 | 97*
Cc1cc(C)nc(NC(=NCc2ccc3c(c2)OCO3)NC(=O)Nc2ccccc2)n1 | -1 | 2 | -3 | 0 | 5 | 122*
CCc1ccc(-c2nc(CS(=O)CC(=O)O)c(C)o2)cc1 (configuration not stated) | 4 | -1 | -4 | -1 | 18* | -10
CN(C)c1ccc(/C=C/C(O)=C2/C(=O)N(C)C3(C)CC2c2ccccc2O3)cc1 (configuration not stated) | x | 188* | 42* | x | x | -10
Nc1ccc(OCCCc2c(N)nc(N)nc2N)cc1 | 81* | -5 | 2 | -4 | 0 | 10
CC(C)(C)c1ccc(C(=O)NC(=S)NNC(=O)COc2ccccc2)cc1 | 8 | -7 | 0 | 2 | -14 | 101*
